SF1 inhibitor: inhibitors of human SF-1, primary screen, cell-based, CHO-K1, Gal4-SF-1 LBD, luciferase luminescence; Steroidogenic factor 1 (Homo sapiens), Q13285; CHO-K1 Gal4-SF-1 LBD luciferase reporter; inhibition, % at 10 µM; 65,000 compounds, 0.55% hits; AID 525, 2006;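 active = inhibition above the mean inhibition of all tested compounds plus 3 SD, cut at about 48% in these data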
Target sequence (Q13285 whole entry, looked up, the tested form may be a part): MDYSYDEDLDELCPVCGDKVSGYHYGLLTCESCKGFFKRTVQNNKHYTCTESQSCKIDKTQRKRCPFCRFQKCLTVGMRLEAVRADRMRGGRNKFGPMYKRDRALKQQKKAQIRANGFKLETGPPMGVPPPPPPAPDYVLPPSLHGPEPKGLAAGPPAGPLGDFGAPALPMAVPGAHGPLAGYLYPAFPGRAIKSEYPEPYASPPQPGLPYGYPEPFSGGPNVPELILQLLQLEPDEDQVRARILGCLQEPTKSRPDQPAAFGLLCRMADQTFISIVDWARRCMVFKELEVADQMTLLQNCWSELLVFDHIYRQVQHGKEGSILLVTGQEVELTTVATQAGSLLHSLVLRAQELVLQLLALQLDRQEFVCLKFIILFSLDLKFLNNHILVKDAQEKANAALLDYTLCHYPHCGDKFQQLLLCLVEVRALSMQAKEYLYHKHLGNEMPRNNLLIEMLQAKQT
A number is an active result; – = inactive. Only a selection was taken, and hits are over-represented in it overall.

SMILES	SF1 inhibitor
Cc1cccc(-n2c(CN3C(=O)c4ccccc4C3=O)nc3ccccc3c2=O)n1	–
C=C1N2CCC(CC2)C1(O)c1ccccc1C (stereo unspecified)	–
N[C@@H](Cc1c[nH]c2ccccc12)c1nnc(SCc2ccc(F)cc2)o1	–
COc1ccccc1-n1c(-c2ccoc2)nc2ccccc2c1=O	–
CC12CCCCC1=[N+]([O-])CN2O (stereo unspecified)	–
CCn1nc(-c2cccs2)nc2c(=O)n(C)c(=O)nc1-2	96
Cc1cnn(C2CCN(C)CC2)c1N	–
Cc1c2cnn(CC(=O)N3CCC4(CC3)OCCO4)c(=O)c2c(C)n1Cc1ccccc1F	–
C=CCN1C(=O)CSc2ccc(C(=O)N3CCC4(CC3)OCCO4)cc21	–
COc1cc2nc(CN3CC=C(c4ccccc4)CC3)[nH]c(=O)c2cc1OC	88
